The panel holds about 83,000 compounds, 20% with a hit somewhere; the sample as a whole holds those more often.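 Treatment: one concentration, 48 hours, 96-well format. Scoring: percent growth, with anything below 10 considered active.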 Unmarked numbers belong to inactive results. The source made the active and inactive calls.

Test in all cases: NCI-60 one-dose screen, 48 h (100 = growth as untreated, 0 = no growth, -100 = all killed)
Common to all, as to details: 10 µM unless noted

The subject of test [1] is HCT-15 colon.
For test [2], the system named is HT29 colon.
The subject of test [3] is SNB-75 CNS.
For test [4], the system named is SNB-19 CNS.
Test [5] deals with U251 CNS.
The subject of test [6] is PC-3 prostate.
Test [7] has as its system SK-MEL-5 melanoma.
Test [8] relates to UACC-62 melanoma.
In test [9] the test system is LOX IMVI melanoma.
Test [10] concerns SK-MEL-28 melanoma.
The test system of test [11] is SK-MEL-2 melanoma.
The test system of test [12] is EKVX NSCLC.
Test [13] deals with SN12C renal.
Test [14] deals with UO-31 renal.
In test [15] the test system is TK-10 renal.
The test system of test [16] is ACHN renal.
In test [17] the test system is CAKI-1 renal.
Test [18] relates to CCRF-CEM leukemia.
In test [19] the test system is MOLT-4 leukemia.
Test [20] relates to A498 renal.

As to `CS(=O)(=O)N(c1cc(-c2ccc3ncnc(Nc4cccc(Cl)c4)c3c2)cnc1Cl)S(C)(=O)=O`, the growth was 10.4% in test [1]; 11.7% in [2]; -3.18% (active) in test [3]; 24.3% in test [4]; 20.8% in test [5]; 10.7% in [6]. The growth in [7] was -60.7% (active); in [8], -6.31% (active); in test [9] it was 2.19% (active); in test [10], -6.78% (active); in test [11], -20% (active); in [12] it was -3.18% (active). Further, the growth is 21.6% in test [13]; 2.2% (active) in [14]; 2.1% (active) in test [15]; 11.7% in [16]; 6.68% (active) in test [17]; 20.2% in [18]. For the same compound, the growth in test [19] was -10.5% (active).
With `CCn1cc(C(=O)O)c(=O)c2cc(F)c(N3CCN(S(=O)(=O)c4ccc(OC)c(OC)c4)CC3)cc21`, the growth in [1] was 102%; in test [2] it was 102%; in [3] it was 85.5%; in test [4] it was 96.2%; in test [5], 106%; in test [6] it was 90%. In addition, the growth in test [7] was 93.5%; in test [8], 95.2%; in [9] it was 85.8%; in test [10] it was 102%; in test [11], 91.8%; in test [13] it was 101%. The growth is 62.1% in test [14]; 100% in test [15]; 93% in [16]; 99% in test [17]; 90.4% in [20]; 99.7% in test [18]. Besides, in [19], the growth was 78.9%.
Take `O=C(Nc1ccc(F)c(Cl)c1)c1n[nH]c(=O)c2ccccc12`: the growth was 89.6% in test [1]; 112% in [2]; 94.2% in test [3]; 104% in test [4]; 90.3% in [5]; 112% in test [6]. In addition, the growth in [7] was 90.9%; in test [8], 81.4%; in [9], 87.4%; in [10], 115%; in test [11], 74.8%; in test [12], 123%. Besides, the growth in test [13] is 98.1%; in test [14] it was 106%; in test [15] it was 157%; in test [16], 89.1%; in test [17], 89.5%; in test [18], 105%. Besides, the growth in [19] is 97.2%.
Turning to `COc1cccc(NC(=O)Cn2cc3c(=O)oc4ccccc4c3n2)c1`, the growth in test [1] was 109%; in test [2], 105%; in test [3], 64.7%; in test [4], 102%; in [5] it was 125%; in test [6], 97.4%. Also, the growth was 100% in [7]; 100% in test [8]; 113% in test [9]; 94% in test [10]; 101% in test [11]; 103% in test [13]. The growth in test [14] was 88.5%; in test [15], 111%; in [16] it was 116%; in test [17], 95.6%; in test [20], 87.2%; in test [18], 102%. In addition, in [19], the growth was 111%.
`O=C(Nc1cccc(Cl)c1)c1cc([N+](=O)[O-])ccc1O`: the growth was 61.7% in test [1]; 49.8% in [2]; 67.8% in [3]; 53.3% in [4]; 47.5% in test [5]; 35.4% in [6]. The growth in test [7] was 16.7%; in test [8], 18%; in test [9], 34%; in [10], 28.6%; in test [11] it was 5.35% (active); in test [12] it was 60.5%. In addition, the growth in [13] was 55.1%; in test [15], 61%; in test [16], 59.9%; in [17], 52.6%; in test [20] it was 8.44% (active); in [18], 46.4%. Moreover, the growth in [19] is 35.7%.
As for `OC1CC2c3ccccc3C1c1ccccc12` (configuration not stated), the growth in [1] is 106%; in test [2], 110%; in [3] it was 90.5%; in [4], 117%; in test [5], 95.8%; in test [6], 100%. Besides, the growth in test [7] is 106%; in [8], 103%; in test [9], 97.3%; in test [10], 112%; in test [11] it was 117%; in test [12], 108%. Moreover, the growth in test [13] was 106%; in [15], 96.9%; in [16] it was 111%; in test [17] it was 94.5%; in test [20], 125%; in [18], 104%. Moreover, in test [19], the growth is 106%.
For `Nc1c(C(=O)Nc2cccc(C(F)(F)F)c2)sc2nc3c(cc12)C(O)CCC3` (configuration not stated), the growth is 36.7% in test [1]; 17.7% in test [2]; -6.78% (active) in test [3]; 86.8% in test [4]; 16.8% in test [5]; 23.4% in test [6]. Besides, the growth in test [7] is 25.7%; in test [8], 41.4%; in test [9] it was 47.8%; in [10], 49%; in test [11] it was 30.7%; in test [13] it was 51.5%. The growth is 49.9% in [14]; 54.6% in test [15]; 54.6% in test [16]; 30.1% in [17]; -2.02% (active) in test [20]; 14.5% in [18]. Also, in [19], the growth is 24.7%.
As to `O=C1Nc2cc(Cl)ccc2/C1=C/c1ccc(N2CCOCC2)s1`, the growth in [1] was 112%; in test [2], 97.3%; in test [3], 101%; in test [4], 86.6%; in [5], 96.7%; in test [6], 92.5%. Further, the growth in [7] was 104%; in test [8], 103%; in [9], 106%; in test [10] it was 114%; in test [11], 91.4%; in test [12], 105%. The growth in [13] is 104%; in test [15] it was -3.94% (active); in test [16] it was 114%; in [17] it was 100%; in test [20] it was 87.1%; in test [18], 99.8%. The growth in test [19] is 92.8%.

Source of the values: PubChem BioAssay (NCI).
